The whole screen tested about 39,000 compounds, of which about 1,500 (3.8%) were called active. The full list was thinned out, with actives kept by preference.
These compounds were tested on HSkMC (human skeletal muscle cells) (assay: cytotoxicity call (relative viability < 0.9)). Conditions: 10 µM.

Row | SMILES | cytotoxicity call
1 | COC(=O)C[C@H]1CC[C@@H]2[C@H](COC[C@H](O)CN2S(=O)(=O)c2ccc(F)cc2)O1 | inactive
2 | Cc1cccc(CN(C)C[C@@H]2Oc3ncc(-c4cccc(C(F)(F)F)c4)cc3C(=O)N([C@H](C)CO)C[C@@H]2C)c1 | inactive
3 | C[C@H](CO)N1C[C@H](C)[C@H](CN(C)CC2CCCCC2)Oc2ccc(NC(=O)Nc3ccc(F)cc3)cc2CC1=O | inactive
4 | C[C@H]1CN([C@@H](C)CO)C(=O)Cc2cc(NC(=O)Cc3cn(C)c4ccccc34)ccc2O[C@@H]1CN(C)Cc1ccc(Cl)c(Cl)c1 | active
5 | COc1ccc(NC(=O)Nc2ccc3c(c2)C(=O)N([C@@H](C)CO)C[C@@H](C)[C@@H](CN(C)Cc2ccc(C(=O)Nc4ccccc4N)cc2)O3)cc1 | inactive
6 | C[C@@H]1CCCCO[C@@H](CN(C)S(C)(=O)=O)[C@H](C)CN([C@@H](C)CO)C(=O)c2cc(NC(=O)CCCN(C)C)ccc2O1 | inactive
7 | O=C(C[C@H]1CC[C@H]2[C@@H](COC[C@@H](O)CN2S(=O)(=O)c2ccc(Cl)cc2)O1)N[C@H]1CCN(Cc2ccccc2)C1 | inactive
8 | COc1ccc(NC(=O)N2CCCCN3[C@H](CN(C)C(C)=O)[C@H](c4ccc(C#Cc5ccccc5)cc4)[C@@H]3C2)cc1 | active
9 | CC(C)NC(=O)N(C)C[C@H]1OCCCC[C@@H](C)Oc2ccc(NC(=O)Nc3ccc(C(F)(F)F)cc3)cc2C(=O)N([C@@H](C)CO)C[C@H]1C | inactive
10 | CCN1CCO[C@@]2(O)C=CC(=O)C=C12 | inactive
11 | CN(C)S(=O)(=O)c1ccc(CN)cc1 | inactive
12 | CC(C)NC(=O)N(C)C[C@@H]1OCCCC[C@@H](C)Oc2ccc(NC(=O)C3CCCCC3)cc2C(=O)N([C@@H](C)CO)C[C@@H]1C | inactive
13 | CC(C)NC(=O)N(C)C[C@H]1Oc2ccc(NC(=O)Cn3cnnn3)cc2CC(=O)N([C@H](C)CO)C[C@@H]1C | inactive
14 | CC1(COc2ccc3c(c2)ncn3-c2ccc3cccc(N4CCC(N)CC4)c3n2)COC1 | active
15 | Nc1cccn2ncnc12 | inactive
16 | C[C@@H]1CN([C@@H](C)CO)C(=O)Cc2cc(NS(=O)(=O)c3ccc(Cl)cc3)ccc2O[C@H]1CN(C)Cc1ccc(-c2ccccc2)cc1 | active
17 | C[C@H](CO)N1C[C@H](C)[C@H](CN(C)S(=O)(=O)c2cn(C)cn2)Oc2c(NC(=O)Nc3ccc4c(c3)OCO4)cccc2C1=O | inactive
18 | CCS(=O)(=O)Nc1ccc2c(c1)C(=O)N(C)[C@@H]1CC[C@H](CC(=O)NCCCN3CCOCC3)O[C@@H]1CO2 | inactive
19 | C[C@H]1CN([C@@H](C)CO)C(=O)c2cccc(NC(=O)Nc3ccc(F)cc3)c2O[C@@H]1CN(C)Cc1ccc(Cl)c(Cl)c1 | active
20 | C[C@@H]1CN([C@@H](C)CO)S(=O)(=O)c2ccc(C#CC(C)(C)O)cc2O[C@@H]1CN(C)Cc1ccc(F)cc1 | inactive
21 | Cc1nnn2c1COC[C@H](CNCC(C)C)C2 | inactive
22 | OS(=O)(=O)c1ccc(cc1)/C/1=C\2/N/C(=C(\C3=N/C(=C(/c4ccc(cc4)S(=O)(=O)O)c4ccc([nH]4)/C(=C\4/C=CC1=N4)c1ccc(cc1)S(=O)(=O)O)C=C3)c1ccc(cc1)S(=O)(=O)O)C=C2 | inactive

Row | SMILES | cytotoxicity call
23 | C[C@@H]1CN([C@H](C)CO)C(=O)c2cc(NC(=O)Nc3cccc4ccccc34)ccc2O[C@H]1CN(C)Cc1ccc(Oc2ccccc2)cc1 | inactive
24 | COc1ccc(S(=O)(=O)N(C)C[C@@H]2Oc3ccc(NS(=O)(=O)c4ccc(F)cc4)cc3CC(=O)N([C@H](C)CO)C[C@H]2C)cc1 | inactive
25 | COC(=O)c1c2oc(c1C(=O)OC)C(=O)N[C@@H](Cc1ccccc1)Cn1cc(nn1)[C@@H](Cc1ccccc1)NC(=O)N[C@H](CO)CC2 | inactive
26 | C[C@@H]1CCCCO[C@@H](CN(C)Cc2ccc3c(c2)OCO3)[C@@H](C)CN([C@H](C)CO)C(=O)c2cc(NS(=O)(=O)c3ccccc3)ccc2O1 | inactive
27 | CC(C)NC(=O)Nc1ccc2c(c1)C(=O)N([C@@H](C)CO)C[C@@H](C)[C@H](CN(C)S(=O)(=O)c1cn(C)cn1)O2 | inactive
28 | C[C@@H]1CN([C@H](C)CO)C(=O)c2cc(NC(=O)Nc3cccc4ccccc34)ccc2O[C@@H](C)CCCCO[C@@H]1CN(C)S(=O)(=O)c1ccc(F)cc1 | inactive
29 | C[C@@H]1CN([C@@H](C)CO)C(=O)c2cc(NC(=O)Nc3ccc(C(F)(F)F)cc3)ccc2O[C@@H]1CN(C)C(=O)Nc1ccccc1 | active
30 | NS(=O)(=O)c1ccc(N2CCCC2=O)cc1 | inactive
31 | C[C@@H]1CN([C@H](C)CO)C(=O)c2cccc(NC(=O)Nc3ccccc3)c2O[C@@H]1CN(C)Cc1ccc(Oc2ccccc2)cc1 | inactive
32 | CC(C)CC#Cc1ccc2c(c1)O[C@@H](CN(C)C(=O)Cc1cccnc1)[C@H](C)CN([C@@H](C)CO)S2(=O)=O | inactive
33 | CCOC(=O)C1=C(C)NC(C)=C(C(=O)OC)C1c1cccc([N+](=O)[O-])c1 (centres undefined) | inactive
34 | C[C@@H]1CN([C@H](C)CO)C(=O)c2cc(NC(=O)C3CCCCC3)ccc2O[C@@H]1CN(C)Cc1ccc(-c2ccccc2)cc1 | inactive
35 | C[C@@H]1CCCCO[C@H](CN(C)Cc2ccc(Cl)c(Cl)c2)[C@@H](C)CN([C@@H](C)CO)C(=O)c2cc(NS(=O)(=O)c3ccc(F)cc3)ccc2O1 | active
36 | CCCCCCCCCCCCCCCC(=O)OCC(NC(=O)C(Cl)Cl)C(O)c1ccc([N+](=O)[O-])cc1 (centres undefined) | inactive
37 | C[C@H](CO)N1C[C@H](C)[C@H](CN(C)C(=O)Nc2ccc3c(c2)OCO3)OCCCC[C@H](C)Oc2ccc(NC(=O)CCC(F)(F)F)cc2C1=O | inactive
38 | C[C@H]1CCCCO[C@H](CN(C)Cc2ccc(C(F)(F)F)cc2)[C@@H](C)CN([C@@H](C)CO)C(=O)c2cc(NC(=O)Nc3ccc(C(F)(F)F)cc3)ccc2O1 | inactive
39 | CO[C@H]1/C=C\O[C@@]2(C)Oc3c(C)c(O)c4c(O)c(c(/C=N/N=C/N5CCCCC5)c(O)c4c3C2=O)NC(=O)/C(C)=C\C=C/[C@H](C)[C@H](O)[C@@H](C)[C@@H](O)[C@@H](C)[C@H](OC(C)=O)[C@@H]1C | active
40 | C[C@H](CO)N1C[C@H](C)[C@@H](CN(C)Cc2ccccc2)Oc2ccc(NC(=O)Nc3ccc(C(F)(F)F)cc3)cc2C1=O | active
41 | C[C@@H]1CN([C@H](C)CO)C(=O)c2cccc(NC(=O)c3ccc(-c4nccs4)cc3)c2O[C@@H]1CN(C)Cc1ccc(C(F)(F)F)cc1 | inactive
42 | Cc1ccc(S(=O)(=O)N(C)C[C@H]2Oc3ncc(C#CCC(C)C)cc3C(=O)N([C@@H](C)CO)C[C@H]2C)cc1 | inactive
43 | C[C@H]1CN([C@@H](C)CO)C(=O)Cc2cc(NC(=O)Cc3cn(C)c4ccccc34)ccc2O[C@@H]1CN(C)Cc1ccc(Oc2ccccc2)cc1 | inactive
44 | C[C@H]1CCCCO[C@H](CN(C)S(=O)(=O)c2cn(C)cn2)[C@@H](C)CN([C@@H](C)CO)C(=O)c2cc(NC(=O)Nc3ccc(C(F)(F)F)cc3)ccc2O1 | inactive

From the antibiotic and cytotoxicity screens of Wong et al. (2023)
